Only some compounds are listed: those with a hit (about 6.1% of all), similar ones and a draw of the others.
D3 antag: D3 dopamine receptor (human) antagonism; P35462; D3R cells, DiscoveRx beta-arrestin luminescence, antagonist mode; active compounds read low; max response, negative = inhibition, %; 360,000 tested, 2.5% active; AID 652054; in the data active = max response below about -50%; note: % is set by controls: 0 for no effect and ±100 for the full control effect
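Cells expressing the human receptor were seeded at 1500 cells/well, incubated overnight at 37 degrees C in 5% CO2, then exposed to library compounds with dopamine controls for 90 minutes at 37 degrees C before luminescent detection.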
D1 PAM: enhances dopamine response at the human D1 receptor | P21728 | AID 504651 | potentiation, % at 10 µM | 360,000 tested, 0.036% active | HEK293 TREx D1 cells, calcium flux, dopamine EC20 potentiation; in the data active = potentiation above about 30%; note: 0% is about no effect
Target sequence (P21728 whole entry, looked up): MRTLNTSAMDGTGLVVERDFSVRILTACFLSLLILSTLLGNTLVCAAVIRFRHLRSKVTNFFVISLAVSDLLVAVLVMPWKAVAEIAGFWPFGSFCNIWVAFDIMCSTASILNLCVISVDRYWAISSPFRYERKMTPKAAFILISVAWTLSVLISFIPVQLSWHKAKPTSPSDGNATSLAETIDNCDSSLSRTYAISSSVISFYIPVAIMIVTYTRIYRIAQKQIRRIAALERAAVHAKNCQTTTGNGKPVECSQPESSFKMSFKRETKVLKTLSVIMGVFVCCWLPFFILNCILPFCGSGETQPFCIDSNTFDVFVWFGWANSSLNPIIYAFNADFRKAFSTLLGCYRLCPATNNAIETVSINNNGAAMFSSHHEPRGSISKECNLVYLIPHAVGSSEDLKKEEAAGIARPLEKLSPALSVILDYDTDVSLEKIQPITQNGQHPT
ERG-DNA inh: ERG Ets/DNA interaction inhibition; P11308; 370,000 tested, 0.028% active; fluorescence polarization, His-ERG Ets domain / labelled DNA; Potency, µM (highest dose often 76.9 µM), without a hit: at the top dose FP activity, negative = inhibition, hits mostly inhibitors; AID 624246; active = well fitted inhibition curve with a large enough effect in the polarisation, with a control signal flat; the % refers to the polarisation;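 note: polarization taken with two DNA probes labelled with fluorescein and Texas red; potency is the fitted concentration of half-maximal effect; % of control where 0% means no effect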
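His-tagged ERG Ets domain (1 uM in the protein solution; 300mM KCl, 50mM Tris-HCl, 1mM EDTA, 1mM DTT, pH 7.5) received compound, then a probe mix of 5 nM fluorescein-DNA and 100nM Texas-615-DNA. Fluorescence polarization was read for both dyes.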
D1 agonist: agonists of human D1 dopamine receptor | P21728 | HEK293 T-REx D1 cells, calcium flux, agonist mode | activation, % at 2 µM | 360,000 tested, 1% active | AID 504660; in the data active = activation above about 30%; note: 0% is about no effect
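Tetracycline-induced HEK293 TREx D1 cells, force-coupled to calcium signalling, were dye-loaded with a no-wash calcium kit. Compound was pin-added after a 10 s baseline. Fluorescence was read kinetically at 1 cycle/s for 180 s, with calcium rises flagged as agonism.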
D1 antag: blocks dopamine activation of the human D1 receptor | P21728 | HEK293 TREx D1 cells, calcium flux, dopamine EC80; active compounds read low | activity change, negative = inhibition, % at 10 µM | 360,000 tested, 3.2% active; in the data active = activity change below about -30%; note: % is set by controls: 0 for no effect and ±100 for the full control effect
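HEK293 T-REx cells expressing inducible, force-coupled D1 receptor; no-wash Ca dye, 30–90 min RT. Cmpd → 180 s read at 1 Hz → EC80 DA → 180 s read.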
DRD3 agonist: D3 dopamine receptor (human) agonism; 410,000 tested, 0.58% active; D3R DiscoveRx beta-arrestin cells, luminescence, 90 min; max activation, %; in the data active = max activation above about 30%; note: 0% is about no effect
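Cells at 1500/well, incubated overnight, then treated with pinned compounds (dopamine as control) for 90 min at 37 degrees C. DiscoveRx reagent added for 30 - 60 minutes at room temperature; luminescence read.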
The depositor's hits bear a star.

What do the screens show for `N#CCCN(Cc1cccnc1)S(=O)(=O)c1ccc2ccccc2c1`?
D3 antag: -9.6; D1 PAM: -0.4; ERG-DNA inh: -16.9%; D1 agonist: 0.2; D1 antag: -36.6*; DRD3 agonist: -1.6

How did COc1cc(CNc2ccc(O)cc2)cc(Br)c1OCc1ccccc1 do in these assays?
D3 antag: 2.9; D1 PAM: -0.3; ERG-DNA inh: 39.8µM*; D1 agonist: 2.1; D1 antag: -8.1; DRD3 agonist: -0.4

What do the screens show for `COC(=O)c1cccc(NC(=O)c2ccc3c(c2)C(=O)N(Cc2cccnc2)C3=O)c1`?
D3 antag: 36.2; D1 PAM: -2.1; ERG-DNA inh: 6.3%; D1 agonist: 0.0; D1 antag: -4.3; DRD3 agonist: 15.2

What do the screens show for `O=C(NCCCN=C1NS(=O)(=O)c2ccccc21)c1ccncc1`?
D3 antag: 31.8; D1 PAM: 2.4; ERG-DNA inh: 1.1%; D1 agonist: -0.2; DRD3 agonist: 3.9

How did O=[N+]([O-])c1ccc(N2CCN(Cc3ccccc3)CC2)c2c1no[n+]2[O-] do in these assays?
D3 antag: -74.0*; DRD3 agonist: -12.6

Results for CC(C)(C)c1nnc(N/N=C/c2cc(Br)ccc2O)n(N)c1=O ?
D3 antag: 90.2; D1 PAM: -7.1; ERG-DNA inh: 1.0%; D1 agonist: 2.4; D1 antag: -7.7; DRD3 agonist: 57.0*

How did CC(C)Oc1cccc(C(=O)NC(=S)Nc2ccc(Cl)c(C(=O)O)c2)c1 do in these assays?
D3 antag: -87.6*; D1 PAM: 5.4; ERG-DNA inh: -1.7%; D1 agonist: 0.1; D1 antag: -5.6; DRD3 agonist: -1.4

How did O=C(NCC(=O)N(c1cccnc1)C(C(=O)NC1CCCC1)c1ccccc1)c1ccco1 (stereo not given) do in these assays?
D3 antag: 4.2; D1 PAM: 0.1; ERG-DNA inh: 0.4%; D1 agonist: 1.1; D1 antag: -12.4; DRD3 agonist: 51.6*

How did Cc1ccc(-c2cc(C(F)(F)F)n3nc(C(=O)NCC45CC6CC(CC(C6)C4)C5)cc3n2)cc1 do in these assays?
D1 PAM: -0.3; ERG-DNA inh: 8.0%; D1 agonist: 4.9; D1 antag: 1.1; DRD3 agonist: 0.8

Results for Cc1ccc(CNC(=O)CS(=O)Cc2nc(-c3ccccc3Cl)oc2C)cc1 (stereo not given) ?
D3 antag: -9.4; D1 PAM: 0.7; ERG-DNA inh: 2.1%; D1 agonist: 4.0; D1 antag: -41.9*; DRD3 agonist: -1.5

What do the screens show for `COc1ccc(C2/C=C\CN(C(=O)C3CCCCC3)CC(=O)N2Cc2ccc(F)cc2)cc1` (stereo not given)?
D3 antag: 2.1; D1 PAM: -4.7; ERG-DNA inh: -8.4%; D1 agonist: 3.2; D1 antag: 8.7; DRD3 agonist: -5.3

Results for CCCCN(C=O)c1c(CC)nc2c(OCC(=O)C(C)(C)C)cccn12 ?
D3 antag: -16.0; DRD3 agonist: -1.9

What do the screens show for `COC(=O)c1ccc(OCC(=O)N2CCCc3ccccc32)cc1`?
D3 antag: -6.4; D1 PAM: -6.5; ERG-DNA inh: -5.2%; D1 agonist: 8.7; D1 antag: 1.0; DRD3 agonist: -1.6

What do the screens show for `O=C1C2CCCCN2C(=O)N1CCCCN1CCN(c2cccc(Cl)c2)CC1` (stereo not given)?
D3 antag: -60.5*; D1 PAM: -21.9; ERG-DNA inh: -2.3%; D1 agonist: 1.8; D1 antag: -39.4*; DRD3 agonist: 1.2

How did CC(C)C(=O)Nc1cccc(N2CCN(CCCN3C(=O)C4CCCCN4C3=O)CC2)c1 (stereo not given) do in these assays?
D3 antag: -1.2; ERG-DNA inh: 1.5%; DRD3 agonist: -6.2

How did CCC(C(=O)OCC(=O)Nc1ccc(F)cc1)c1ccccc1 (stereo not given) do in these assays?
D3 antag: -20.8; D1 PAM: -7.0; D1 agonist: 4.4; D1 antag: -13.3; DRD3 agonist: -15.0

How did CNc1nc(-c2ccc3c(c2)CCN3C(=O)c2ccc(F)cc2)cs1 do in these assays?
D3 antag: 2.3; D1 PAM: -9.9; ERG-DNA inh: 6.9%; D1 agonist: 9.3; D1 antag: -37.8*; DRD3 agonist: 1.1

What do the screens show for `O=C(O)CCN1CCc2ccccc2C1c1cccs1` (stereo not given)?
D3 antag: 1.8; D1 PAM: 2.6; ERG-DNA inh: 0.3%; D1 agonist: 3.3; D1 antag: 7.5; DRD3 agonist: 1.9

How did COc1ccc(CN2CCc3ccccc3C2)c(OC)c1 do in these assays?
D3 antag: -64.9*; D1 PAM: -3.8; ERG-DNA inh: 2.9%; D1 agonist: 1.1; D1 antag: 6.6; DRD3 agonist: -14.4

How did CNC(=S)Nc1ccc(OC(F)(F)F)cc1 do in these assays?
D3 antag: 0.7; D1 PAM: 0.8; ERG-DNA inh: 15.7%; D1 agonist: 13.4; D1 antag: 5.4; DRD3 agonist: -0.2

What do the screens show for `O=C(COC(=O)c1cccnc1Cl)NC(=O)c1ccc(OC(F)F)cc1`?
D3 antag: -52.8*; ERG-DNA inh: 6.1%; DRD3 agonist: -8.8

What do the screens show for `Cc1cc(N2C(=O)C(O)=C(C(=O)c3ccco3)C2c2ccc(Cl)cc2)no1` (stereo not given)?
D3 antag: 3.7; D1 PAM: 1.9; ERG-DNA inh: 4.0%; D1 agonist: 0.5; D1 antag: -14.8; DRD3 agonist: 3.0

What do the screens show for `COc1cc(/C=C2\CC(C(C)(C)C)C/C(=C\c3cc(OC)c(OC)c(OC)c3)C2=O)cc(OC)c1OC` (stereo not given)?
D3 antag: 1.5; D1 PAM: -3.3; ERG-DNA inh: 20.6%; D1 agonist: 32.0*; D1 antag: 1.0; DRD3 agonist: 2.0

What do the screens show for `CC(C)C(=O)Nc1cccc(-c2cnc3ccccc3n2)c1`?
D3 antag: 3.8; D1 PAM: -1.0; ERG-DNA inh: 3.0%; D1 agonist: 3.3; D1 antag: -2.2; DRD3 agonist: 4.8

What do the screens show for `N#C/C(=C\c1ccc[nH]1)C(=O)Nc1ccccc1F`?
D3 antag: -20.7; D1 PAM: -4.8; ERG-DNA inh: -14.6%; D1 agonist: 0.5; D1 antag: -31.2*; DRD3 agonist: -9.9

What do the screens show for `CCc1ccc(S(=O)(=O)NCc2ccc(N3CCN(C)CC3)cc2)cc1`?
D3 antag: 9.4; D1 PAM: -1.8; ERG-DNA inh: 1.6%; D1 agonist: 4.7; D1 antag: 1.3; DRD3 agonist: -13.0

How did CC(C(=O)Nc1ccc2c(c1)OCO2)c1ccc([N+](=O)[O-])cc1 (stereo not given) do in these assays?
D3 antag: -4.6; D1 PAM: -2.0; ERG-DNA inh: -6.7%; D1 agonist: 112.4*; D1 antag: 5.1; DRD3 agonist: -5.0

Screens: PubChem, National Center for Advancing Translational Sciences (NCATS)
